Assay results as given in PubChem BioAssay (NCI).
Several values for one entry are separate records, joined by “and”; a condition that tells them apart may be missing. Identical values can stand only once. Compounds without any hit were thinned out: in the full panel of roughly 83,000, 20% have a hit.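 96-well plates, one dose, 48 hours. Percent growth reported; active if below 10.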 Unmarked numbers belong to inactive results. Activity calls are given as the source filed them.

System: MDA-MB-468 breast
Assay: NCI-60 one-dose screen, 48 h (100 = growth as untreated, 0 = no growth, -100 = all killed)
Details: 10 µM unless noted

Row | SMILES | growth
1 | O=C(Nc1ccccc1O)c1ccc(-c2ccc(Cl)cc2Cl)o1 | 80.8%
2 | CN(C)CCCNc1c2ccc(Cl)cc2nc2c1oc1ccc(Cl)cc12 | 36.4%
3 | CCCCNCCC(O)c1cc2ccc(C(F)(F)F)cc2c2cc(C(F)(F)F)ccc12 (stereo not drawn) | -91% (active)
4 | COc1ccc(/C=N/C2=C(C#N)C(c3ccccc3)c3c(ccc4ccccc34)O2)cc1 (stereo not drawn) | -3.92% (active)
5 | COc1cc(/C=C(/c2ccccc2)[N+](=O)[O-])c(OC)c2c1OCO2 | -81.4% (active)
6 | NS(=O)(=O)c1ccc(N2N=C(c3cccs3)CC2c2ccccc2O)cc1 (stereo not drawn) | 21.1%
7 | COc1ccc(C(=O)/C=C/c2ccc(C)cc2)cc1OC | 47.6%
8 | CNC(=O)c1cc(Oc2ccc3nc(Nc4ccc(Cl)c(C(F)(F)F)c4)ccc3c2)ccn1 | 45.3%
9 | COc1cc(N=Nc2cc(Cc3ccc(N(C)C)cc3)c(N)cc2N(C)C)c2ncccc2c1 | -54.8% (active)
10 | Clc1ccc(C2=Nc3cccc4cccc(c34)N2)cc1Cl | -43.8% (active)
11 | CC(=O)c1ccc(Nc2nc(C(C)=O)c(C)s2)cc1 | 94.5%
12 | C=C1C(=O)O[C@H]2[C@H]1CC/C(COC(=O)CCCCCC(=O)OC/C1=C/CC[C@@]3(C)O[C@H]3[C@H]3OC(=O)C(=C)[C@@H]3CC1)=C\CC[C@@]1(C)O[C@@H]21 | -33.4% (active)
13 | COc1ccc(/C(=N\NC(N)=S)c2ccc(Cl)cc2)cc1OC | 15.9%
14 | Cc1ccc(C23CCC(=O)N2CCc2cncn23)cc1 (stereo not drawn) | 85.2%
15 | CC1=CCC(OC(=O)C(C)(C)CC(O)(C(C)O)C(O)C2(C)C=CC(Cc3ccc(C(C)C)cc3)(C(C)C)CC2)(C(C)C)CC1 (stereo not drawn) | 83.1%
16 | CCOC(=O)c1c(C)c2c(n1Cc1ccccc1)CSc1cc(C#N)c(=O)[nH]c1-2 | 80.3% [100 µM]
17 | CCN(CC)S(=O)(=O)c1ccc(S(=O)(=O)N2CCC[C@@H](C(=O)N3CCN(C(=O)OC(C)(C)C)CC3)C2)cc1 | 15.6%
18 | c1cnc2ccc3ncccc3c2c1 | 122%
19 | Cc1ccc(OC(=O)c2ccc(Cl)cc2)cc1 | 105%
20 | C1CCN(c2nc(N3CCCCC3)nc(N3CCOCC3)n2)CC1 | 107%
21 | CCOP(=O)(OCC)c1nc(-c2ccccc2)oc1NCc1cccnc1 | 114%
22 | Cn1cc(-c2nn3cc(-c4cccnc4)nc3s2)c2cc(F)ccc21 | 66.3%

Row | SMILES | growth
23 | Cc1nc2ncccc2nc1Nc1ccc(S(=O)(=O)Nc2ccccn2)cc1 | 109%
24 | Cc1[nH]c(C(=O)Nc2ccccc2OCc2cccc(C(=O)NCCN)c2)c(Cl)c1Cl | 10.7%
25 | COc1cc(/C=N/n2cnc3oc(-c4ccccc4)cc3c2=N)cc(CN2CCOCC2)c1O | 83.2%
26 | Nc1nc(-c2cc3c(cc2Cl)NC(=O)/C3=C/c2ccccc2)cs1 | 33.7%
27 | O=c1c2c(c3ccccc3n1-c1ccccc1)NC(=S)NC2c1ccccc1 (stereo not drawn) | 74.4%
28 | Cc1cc(S(=O)(=O)/N=C(\N)n2nc(C)c(C)c2C)c(SCc2ccccc2)cc1Cl | 66%
29 | CC1CN(S(=O)(=O)c2oc(-c3ccc(Cl)cc3)nc2C#N)CC(C)O1 (stereo not drawn) | 70%
30 | COc1ccc(-c2[nH]ncc2-c2cc(OC)c(OC)c(OC)c2)cc1 | -4.91% (active)
31 | O=c1c2c(c(=O)n1O)c1c3ccc[nH]c3nc1c1nc3[nH]cccc3c12 | 64%
32 | CC#CC#Cc1cccc(=O)o1 | 29.3%
33 | COc1cc(C2C=C(C)N=C3SC(C)=NN32)cc(OC)c1OC (stereo not drawn) | 106%
34 | CC/C=C\C[C@H](O)C/C=C1/C(=O)C=C[C@@H]1C/C=C\CCCC(=O)OC(C)C | -17% (active)
35 | O=C(CSc1nc2ccccc2[nH]1)Nc1cccc(Cl)c1 | 113%
36 | O=C(NOC[C@H](O)CO)c1ccc(F)c(F)c1Nc1ccc(I)cc1F | 106%
37 | C/C(=C(/c1ccc(O)cc1)c1ccc(OCCN2CCCC2)cc1)c1ccc(Cl)cc1 | 13.5%
38 | COC(=O)C1(C)COP(=O)(Nc2ccc(OC)cc2)OC1 (stereo not drawn) | 106%
39 | CC(C)CSc1oc(-c2ccccc2)nc1S(=O)(=O)c1ccccc1 | 89.4%
40 | Cc1cc(C)c([O-])c(CN(C)CCN(C)Cc2cc(C)cc(C)c2[O-])c1.O=C([O-])c1cccc(C(=O)[O-])n1.[Ti+4] | -8.96% (active)
41 | CCCCC(CCCC)(S(=O)(=O)CC)S(=O)(=O)CC | 98.2%
42 | Cc1ccc(N=Nc2ccccc2)cc1 | 95.2%
43 | N#C/C(=C\c1ccc(Br)cc1)n1nnc2ccccc21 | 6.92% (active)
44 | O=S(=O)(NCCCNc1nccc(-n2cnc3ccccc32)n1)c1ccc(C(F)(F)F)cc1 | 76.2%

Row | SMILES | growth
45 | N/C(=N\OC(=O)CSc1nc2ccccc2s1)c1ccc2ccccc2c1 | 102%
46 | Cn1ccnc1CN1CCSC(C(=O)Nc2ccccc2)C1 (stereo not drawn) | 87.8%
47 | COc1cc(OCc2cccc(-c3ccccc3)c2C)cc(OC)c1CN1CCCCC1C(=O)NCCOCCOCCN (stereo not drawn) | 30%
48 | N=C1/C(=C2\NC3C=CC=CC3S2)C(c2ccc(Cl)cc2)C2C(=O)N(c3ccccc3)C(=S)N12 (stereo not drawn) | 97.9%
49 | Cc1ncc(C(=O)Nc2ccc(CN3CCN(C)CC3)c(C(F)(F)F)c2)cc1C#Cc1cnc(N)cc1C#N | 68.2%
50 | CNc1sc(S(=O)(=O)NC)nc1S(=O)(=O)c1ccc(C)cc1 | 86.3%
51 | CNS(=O)(=O)Oc1ccc(-c2sc3cc(OS(=O)(=O)NC)ccc3c2C(=O)c2ccc(OCCN3CCCCC3)cc2)cc1 | 63.1%
52 | CC(=O)C1CCC2C3CC(F)C4=CC(=O)CCC4(C)C3C(O)CC12C (stereo not drawn) | 104%
53 | CC(Sc1nc2ccccc2c(=O)n1CCc1ccc(S(N)(=O)=O)cc1)C(=O)Nc1ccc(Cl)cc1 (stereo not drawn) | 84%
54 | O=C(CSC(=S)N1CCCCC1)Nc1ccccc1 | 103%
55 | Cc1cccc(C)c1NC(=O)Nc1ccccc1 | 77.6%
56 | COc1ccc(C2CC(c3cc(OC)c(OC)c(OC)c3)=NN2C(C)=O)cc1OCC(=O)Nc1nc2ccc(C(F)(F)F)cc2s1 (stereo not drawn) | 84.1%
57 | Nc1nccc(Nc2ccccc2)n1 | 116%
58 | O=c1nc(-c2ccccc2)c2cc(-c3ccc(N4CCOCC4)cc3)ccc2[nH]1 | 77.4%
59 | CCOc1cc(/C=N\NC(=O)C[N+](C)(C)C)ccc1O | 123%
60 | ClC1=C(Cl)C(Cl)=C(Cl)C1=C/C=C/c1ccccc1 | -50.3% (active)
61 | COc1cccc(CCNc2ncnc3c2ncn3Cc2nnc3c4ccccc4c(Cl)nn23)c1 | 57.4%
62 | COc1ccc2nc3c(cc2c1)C(=O)CC(c1ccccc1)C3 (stereo not drawn) | 68.3%
63 | Cc1ccc(/C=C(\C#N)c2cc3ccccc3[nH]2)cc1 | 43.2%
64 | CN1CCN(c2nc(-c3ccncc3)nc3sc4c(c23)CCCCCC4)CC1 | 62.7%
65 | COc1cc(C(=O)n2nc(N)c3c(C)cc(C)nc32)cc(OC)c1OC | 20.3%
66 | C[C@@H](NC(=O)c1ncnc(N)c1Cl)c1ncc(C(=O)Nc2cc(C(F)(F)F)c(Cl)cn2)s1 | 92.6%

Row | SMILES | growth
67 | CCCCC1Nc2nc(SC)n(C)c(=O)c2CN(Cc2ccccc2)C1=O (stereo not drawn) | 101%
68 | NC(N)=Nc1ccc(Oc2cccc(NC(N)=Nc3ccc(Br)c(C(F)(F)F)c3)c2)cc1 | 4.68% (active)
69 | CNCCn1c(=O)c2cc(OC)c(OC)cc2c2ccc3cc4c(cc3c21)OCO4 | -53.9% (active)
70 | C=CC(C)(O)CCC1C(=C)CCC2C(C)(C)CCCC12C (stereo not drawn) | 109%
71 | N/C(=C\C(=O)n1nc(-c2ccccc2)cc1N)c1ccccc1 | 19.2%
72 | Cn1ncc2c(=O)nc3c(-c4ccccc4)n[nH]n3c21 | 101%
73 | CCCCn1c(C)nc2cc(Nc3nc(N4CCCCC4)nc4nc[nH]c34)ccc21 | 36.1%
74 | COc1ccc(-c2cc(/C=C3\C(=O)Nc4ccc(OC)cc43)[nH]n2)cc1 | 19%
75 | N=C(N)c1ccc(-c2ccc(-c3ccccc3)s2)cc1 | -39.2% (active)
76 | NC(CSC(c1ccccc1)(c1ccccc1)c1ccc(Cl)cc1)C(=O)O (stereo not drawn) | -6.09% (active)
77 | Cc1ccccc1OCC(O)COc1ccccc1C | 105%
78 | COc1ccc(-n2cnc3cc(C(=O)N4CCCCC4)ccc32)cc1 | 103%
79 | O=[N+]([O-])c1cc(Br)c2cccc3c2c1CC3 | 97.3%
80 | O=c1c2ccccc2oc2ccc(OCCCCCN3CCCCCC3)cc12 | 49.8%
81 | CN(C)c1ccc(-c2c(C#N)c(N)nn2C(=O)c2ccc(NC(=O)c3ccccn3)cc2)cc1 | 119%
82 | CN(C)C(=S)SC(=S)N(C)C | 91.4% and 95.3%
83 | COc1ccc(OC)c(CCn2cncc2-c2c[nH]c3ccccc23)c1 | 41%
84 | COC(=O)C1=C(C(=O)Nc2cccnc2)C2OC1(C(Cc1ccccc1)Oc1ccccc1)C1OC21 (stereo not drawn) | -66.3% (active)
85 | C=C1C(=O)O[C@H]2[C@H]1CC/C(COC(=O)N[C@@H](Cc1c[nH]c3ccccc13)C(=O)OC)=C\CC[C@@]1(C)O[C@@H]21 | -16.4% (active)
86 | CN(C)c1ccc(/C=C\c2cccc[n+]2C)cc1 | 4.18% (active)
87 | Cn1cc(-c2nonc2-c2cn(C)c3ccc(Br)cc23)c2ccccc21 | 42.8%
88 | COC(=O)[C@]12CC[C@@H](C)[C@H](C)[C@@H]1C1=CC(=O)[C@@H]3[C@@]4(C)C[C@@H](OC(C)=O)[C@H](OC(C)=O)[C@@](C)(COC(C)=O)[C@@H]4C(=O)C[C@@]3(C)[C@]1(C)CC2 | 35.3%
